Laboratory results as given in PubChem BioAssay (NCI).
The panel holds about 83,000 compounds, 20% with a hit somewhere; the sample as a whole holds those more often.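 How to read the values: 0–100, growth inhibition (40 = 60% inhibited); 0, no net growth; -100 to 0, cell death (-40 = 40% of starting cells died; -100 = all dead).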 The source made the active and inactive calls. How the source made its calls: active means growth percent below 10; inactive means the rest.

Tested on: MDA-MB-468 breast
Experiment: NCI-60 one-dose screen, 48 h (100 = growth as untreated, 0 = no growth, -100 = all killed)
Details: 10 µM unless noted

Question: `Cc1ccc(Nc2nc(-c3ccc(F)cc3)c(C#N)c(=O)n2C)cc1` was tested. Which growth did it give?
Answer: 62.1% (inactive)

Question: `COc1cc(-c2ccc[nH]2)[nH]c1/C=C1\N=C(C)C(CC(=O)OCC(C)(C)C)=C1C` was tested. Which growth did it give?
Answer: -79.2% (active)

Question: `CN(C)C(=O)c1cc2cnc(Nc3ccc(-c4csc5c(=O)cc(N6CCNCC6)oc45)cc3)nc2n1C1CCCC1` was tested. Which growth did it give?
Answer: 19.6% (inactive)

Question: `CCOP(C)(=O)/C(Cc1ccc(OC)c(OC)c1)=N\O` (stereo unspecified) was tested. Which growth did it give?
Answer: 96.5% (inactive)

Question: For `COc1ccc(/C=C/C(=O)Nc2cccnc2Nc2ccc(F)cc2)cc1`, which growth is on record?
Answer: 84% (inactive)

Question: With `COC(=O)c1cc([N+](=O)[O-])cc([N+](=O)[O-])c1Cl` as the compound, how does the growth read?
Answer: -7.42% (active)

Question: For `Nc1c(C(=O)Nc2ccncc2)sc2nc3c(cc12)C(O)CCC3` (stereo unspecified), which growth is on record?
Answer: 88.5% (inactive)

Question: Which growth does the source give for `COc1ccc(Cn2cc3c(c2-c2ccccc2)CCCc2cnoc2-3)cc1` here?
Answer: 47.7% (inactive)

Question: For `O=C(c1ccccc1O)N1CCCC1`, which growth is on record?
Answer: 94.1% (inactive)

Question: `Cc1ccc(S(=O)(=O)Oc2ccccc2-c2ccccc2)cc1` was tested. Which growth did it give?
Answer: -3.07% (active)

Question: With `COC(OC)C1(c2ccccc2)NC(=O)NC1=O` (stereo unspecified) as the compound, how does the growth read?
Answer: 113% (inactive)

Question: Which growth does the source give for `Cc1c(CC(=O)Nc2ccccc2)nnn1-c1ccccc1` here?
Answer: 117% (inactive)

Question: With `CSc1cnc2ccccc2n1` as the compound, how does the growth read?
Answer: 119% (inactive)

Question: For `CCOC(=O)c1nn(C2CCCCO2)c2ccc(NC(=O)CSc3nc4ccccc4c(=O)[nH]3)cc12` (stereo unspecified), which growth is on record?
Answer: 95.7% (inactive)

Question: For `Cc1ccc(NC(=O)N/C(N)=N/c2nc(=O)c3ccccc3s2)cc1`, which growth is on record?
Answer: 89.9% (inactive)

Question: `O=c1oc2cc(OS(=O)(=O)c3ccccc3)c(Cl)cc2c2c1CCCCCC2` was tested. Which growth did it give?
Answer: 62.2% (inactive)
